The results in this text go back to PubChem BioAssay.

Activity calls are given as the source filed them. Unless noted, the rule behind the calls is not given here.

Assay [1] in a line: HepG2 liver cancer cell viability effects, profiling panel, resazurin fluorescence, 24 h, PK04 Diversity Set (AID 1172). Note: test concentration not given here. The conditions noted are these: higher = more signal. On the technique in general: Alamar Blue is a resazurin reagent that responds to reducing activity.
The nature of assay [2]: basal S. cerevisiae growth modulation, no modifier, primary screen, OD600, strain BY4716, 24 h, basal condition (AID 1173). The conditions noted are these: OD600, 24 h, higher = more signal, called active from +8 up or from −8 down.
Assay [3] is described as follows: MM1S myeloma cell viability, profiling panel, resazurin fluorescence, basal, 24 h, PK04 Diversity Set (AID 1174).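 Note: MM1S multiple myeloma cell line; test concentration not given here.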 To be noted: higher = more signal, called active from +8 up or from −8 down.
The target in assay [4] is Dihydroorotate dehydrogenase (quinone), mitochondrial (Plasmodium falciparum (isolate 3D7)) (UniProt Q08210). Description: PfDHODH enzyme inhibitors, primary screen, biochemical, C-terminal His tag, absorbance 600 nm (AID 1175).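 Note: recombinant parasite enzyme with a five histidine tag at its C terminus; test concentration not given here.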 The conditions noted are these: DCIP absorbance 600 nm, higher = more signal, called active from +8 up or from −8 down.
Chain of Dihydroorotate dehydrogenase (quinone), mitochondrial (Plasmodium falciparum (isolate 3D7)) (Q08210 whole entry, looked up): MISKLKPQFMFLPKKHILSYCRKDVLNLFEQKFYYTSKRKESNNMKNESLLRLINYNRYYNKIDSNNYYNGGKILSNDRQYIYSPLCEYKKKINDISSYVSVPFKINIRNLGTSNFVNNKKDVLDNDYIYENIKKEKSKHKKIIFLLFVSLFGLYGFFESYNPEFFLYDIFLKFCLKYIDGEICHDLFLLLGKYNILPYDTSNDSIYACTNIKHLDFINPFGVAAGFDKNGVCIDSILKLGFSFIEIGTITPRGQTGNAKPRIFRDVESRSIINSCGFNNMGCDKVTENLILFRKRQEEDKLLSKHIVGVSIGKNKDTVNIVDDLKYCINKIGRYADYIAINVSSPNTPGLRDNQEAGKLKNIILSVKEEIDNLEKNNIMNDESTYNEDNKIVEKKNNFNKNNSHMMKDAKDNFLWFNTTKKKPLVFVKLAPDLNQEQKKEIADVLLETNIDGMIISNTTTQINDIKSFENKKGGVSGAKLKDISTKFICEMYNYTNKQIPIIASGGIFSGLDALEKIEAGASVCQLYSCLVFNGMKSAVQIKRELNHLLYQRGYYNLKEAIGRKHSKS
Assay [5] can be described thus: P. aeruginosa biofilm formation inhibitors, primary screen, strain PAO1, LB-PBS medium, absorbance 600 nm (AID 1176). Note: test concentration not given here. The conditions noted are these: P. aeruginosa PAO1 growth/biofilm, A600, 12 h; higher = more signal.
A short description of assay [6]: S. cerevisiae RM11-1a growth modifiers, primary screen, strain RM11-1a, OD600, basal, 24 h (AID 1177).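 Note: cultures grown under basal conditions with no added stressor; test concentration not given here.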 The conditions noted are these: OD600, 24 h, higher = more signal, called active from +8 up or from −8 down.
The nature of assay [7]: E. coli acrAB mutant growth effects, primary screen, E. coli filamentation inducers, strain DRC39, OD650, 24 h (AID 1178).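 Note: growth measured as culture turbidity by optical density at 650 nm; test concentration not given here.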 The conditions noted are these: higher = more signal, called active from +8 up or from −8 down.
Assay [8] is described as follows: E. coli acrAB mutant growth effects, primary screen, E. coli filamentation inducers, strain DRC39, OD650, 48 h (AID 1179).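 Note: screen aims at cell division blockers that make cells filament.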 The conditions noted are these: E. coli DRC39 delta-acrAB growth, higher = more signal, called active from +8 up or from −8 down.
The nature of assay [9]: RPMI8226 myeloma cell viability, profiling panel, resazurin fluorescence, basal, 24 h, PK04 Diversity Set (AID 1180).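 Note: RPMI8826 multiple myeloma cell line at 5000 cells per well; test concentration not given here.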 To be noted: higher = more signal.
Assay [10] has as its target E3 ubiquitin-protein ligase XIAP (Homo sapiens) (UniProt P98170). Description: XIAP binders, primary screen, biophysical, small-molecule microarray, fluorescence 635 nm (AID 1181).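 Note: score merges 667 nm emission and signal to noise over triplicate slides.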 The conditions noted are these: small-molecule microarray binding, higher = more signal.

Chain of E3 ubiquitin-protein ligase XIAP (Homo sapiens) (P98170 whole entry, looked up): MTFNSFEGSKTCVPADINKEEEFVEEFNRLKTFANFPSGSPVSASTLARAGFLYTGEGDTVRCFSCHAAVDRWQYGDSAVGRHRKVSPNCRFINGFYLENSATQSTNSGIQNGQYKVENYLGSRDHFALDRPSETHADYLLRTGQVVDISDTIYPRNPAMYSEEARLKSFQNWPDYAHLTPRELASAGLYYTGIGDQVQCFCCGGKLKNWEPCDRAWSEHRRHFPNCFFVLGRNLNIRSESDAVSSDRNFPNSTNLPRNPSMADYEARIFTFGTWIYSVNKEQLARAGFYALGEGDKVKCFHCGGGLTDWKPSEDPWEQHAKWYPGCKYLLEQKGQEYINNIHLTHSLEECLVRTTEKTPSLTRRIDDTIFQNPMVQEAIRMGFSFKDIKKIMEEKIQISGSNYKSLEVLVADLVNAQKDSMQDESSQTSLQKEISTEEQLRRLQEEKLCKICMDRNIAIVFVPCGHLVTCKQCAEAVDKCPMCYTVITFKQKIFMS

Take `COCC(=C=CC[C@H](O)c1cccc(OCCO)c1)C[C@H](O)COCc1ccccc1`: the z-score in assay [1] is -0.136; in assay [2], -1.76 (inactive); in assay [3], -0.0529 (inactive); in [5] it was 0.838 (inactive); in assay [6], -0.496 (inactive); in assay [7], -0.0164 (inactive). Besides, the z-score in assay [8] is 0.0211 (inactive); in assay [9] it was 0.0473. Besides, the composite z-score in [4] is -1.65 (inactive); in assay [10] it was 0.0736.
As to `CC(=O)N1CC(C(O)C2C=CC3C(=O)NC(=O)C3N2Nc2ccc(Cl)cc2Cl)c2ccccc21` (stereo not given), the z-score in assay [1] is -1.59; in assay [2], -2.62 (inactive); in assay [3], -0.731 (inactive); in [5], 1.28 (inactive); in assay [6], 1.82 (inactive); in assay [7] it was -0.306 (inactive). Besides, the z-score in [8] is -0.547 (inactive); in [9], -0.94. The values for the composite z-score in assay [4] and in [10] were 0.905 (inactive) and 0.277, respectively.
Consider `C=C(CCCC)C(=O)CC[C@H](OC(=O)c1ccccc1-c1ccccc1C(=O)O)c1ccccc1OCCO`, for which the z-score in [1] was -1.08; in assay [2] it was -1.45 (inactive); in assay [3], -0.976 (inactive); in [5] it was 0.91 (inactive); in assay [6], -0.0444 (inactive); in assay [7] it was 0.506 (inactive). In addition, the results for the z-score in assay [8] and in assay [9] were 0.237 (inactive) and -1.03, respectively. The composite z-score in [4] was -0.824 (inactive); in assay [10], 0.0416.
Regarding `COCCOC(=O)N1C(=O)[C@@]2(c3cc(C#CCCO)ccc31)[C@H](C(N)=O)[C@H]1C(=O)O[C@H](c3ccccc3)[C@H](c3ccccc3)N1[C@@H]2c1ccc(OCCO)cc1`, the z-score in assay [1] was -0.639; in [2] it was 1.21 (inactive); in [3], -0.479 (inactive); in [5] it was 1.56 (inactive); in [6], 2.16 (inactive); in [7], -0.138 (inactive). The z-score is 0.386 (inactive) in assay [8] and -0.621 in assay [9]. In addition, the values for the composite z-score in assay [4] and in assay [10] were 0.46 (inactive) and 0.409, respectively.
On to `CN(C)C(=O)[C@@]1(Cc2ccccc2N=[N+]=[N-])N=C(c2ccc(OCCCO)cc2)O[C@H]1c1ccccc1`, for which the z-score was 0.329 in [1]; -1.23 (inactive) in assay [2]; -3.18 (inactive) in [3]; 0.274 (inactive) in [5]; 0.751 (inactive) in [6]; -0.105 (inactive) in assay [7]. In addition, the z-score is -1.1 (inactive) in [8] and -3.04 in [9]. Moreover, the results for the composite z-score in assay [4] and in [10] were 0.346 (inactive) and 0.102, respectively.
As to `COCCOC(=O)N1C(=O)[C@@]2(c3cc(C#CCCO)ccc31)[C@H](C(=O)N1CCCCCCC1)[C@H]1C(=O)O[C@H](c3ccccc3)[C@H](c3ccccc3)N1[C@@H]2c1ccccc1OCCO`, the z-score in assay [1] was -0.0873; in assay [2] it was 0.348 (inactive); in assay [3], 0.413 (inactive); in assay [5], 0.898 (inactive); in [6] it was 0.881 (inactive); in assay [7] it was -0.759 (inactive). Further, the z-score is -0.359 (inactive) in assay [8] and 0.3 in assay [9]. Moreover, the composite z-score is -0.0989 (inactive) in [4] and 0.113 in assay [10].
Take `C[C@]1(C(=O)NCCN2CCOCC2)c2ccccc2C(=O)N(Cc2cc(F)cc(C(F)(F)F)c2)[C@H]1c1ccc(CO)cc1`: the z-score in [1] was -0.0395; in [2], 0.375 (inactive); in assay [3], -0.464 (inactive); in assay [5], 0.664 (inactive); in assay [6], 0.0645 (inactive); in assay [7], 1 (inactive). For the same compound, the z-score in assay [8] was 1.67 (inactive); in assay [9], 0.0794. Besides, the results for the composite z-score in assay [4] and in [10] were 0.376 (inactive) and -0.116, respectively.
Regarding `CCOC(=O)C[C@H]1[C@H](OC(=O)c2ccccc2-c2ccccc2)[C@@H](NC(=O)c2ccc3ccccc3n2)c2cc(OCCCO)ccc2N1C(=O)c1ccccc1`, the z-score is -0.412 in assay [1]; 1.16 (inactive) in assay [2]; -0.042 (inactive) in [3]; -0.165 (inactive) in assay [5]; 1.01 (inactive) in assay [6]; -0.745 (inactive) in [7]. Also, the z-score in assay [8] was -0.916 (inactive); in [9] it was 0.303. The composite z-score in [4] was 0.742 (inactive); in assay [10] it was 0.0153.
As for `O=C1O[C@H](c2ccccc2)[C@H](c2ccccc2)N2[C@H]1[C@@H](C(=O)Nc1nc3ccccc3s1)[C@]1(C(=O)Nc3ccc(C#CC4=CCCCC4)cc31)[C@H]2c1ccc(O)cc1`, the z-score in assay [1] is 0.98; in assay [2] it was -1.03 (inactive); in assay [3] it was 0.306 (inactive); in [5], 0.517 (inactive); in assay [6] it was -0.286 (inactive); in assay [7] it was 0.442 (inactive). Besides, the values for the z-score in assay [8] and in assay [9] were 0.382 (inactive) and 0.422, respectively. Also, the figures for the composite z-score in [4] and in assay [10] were 0.667 (inactive) and -0.13, respectively.
`C=C(COC)C(=O)CC[C@H](OC(C)=O)c1ccc(OCCO)cc1`: the z-score in assay [1] was -0.429; in assay [2], -0.408 (inactive); in assay [3], -0.267 (inactive); in assay [5] it was -0.116 (inactive); in assay [6] it was -0.83 (inactive); in assay [7] it was -0.238 (inactive). In addition, the z-score was 0.53 (inactive) in [8] and -0.873 in [9]. For the same compound, the composite z-score in assay [4] is -0.998 (inactive); in assay [10], -0.326.
Regarding `O=C1[C@@H]2[C@@H](CC(COc3ccccc3)=C3[C@@H](CCc4ccccc4)OB(O)C[C@@H]32)C(=O)N1Cc1ccccc1`, the z-score is -0.665 in assay [1]; -1.23 (inactive) in assay [2]; -0.0801 (inactive) in [3]; 0.306 (inactive) in [5]; -0.0775 (inactive) in assay [6]; -0.304 (inactive) in assay [7]. In addition, the values for the z-score in assay [8] and in assay [9] were -0.915 (inactive) and -0.0577, respectively. For the same compound, the composite z-score in assay [4] is -0.77 (inactive); in assay [10] it was -0.16.
In the case of `Cc1ccc([C@H]2C(C(=O)O)=C[C@@H](C(C)(C)C)N2S(=O)(=O)c2ccc(C)cc2)cc1`, the z-score in assay [1] was -0.553; in assay [2] it was -0.405 (inactive); in [3] it was -0.648 (inactive); in [5], 0.353 (inactive); in assay [6] it was -0.0566 (inactive); in assay [7] it was -1.36 (inactive). Besides, the z-score in assay [8] is -0.387 (inactive); in assay [9] it was -2.49. For the same compound, the composite z-score in assay [4] is -0.241 (inactive); in [10], 0.193.
As for `COC(=O)[C@@]1(Cc2ccccc2CN=[N+]=[N-])N=C(c2ccc(OCCCO)cc2)O[C@H]1c1ccccc1CN=[N+]=[N-]`, the z-score in assay [1] was -1.67; in [2], 1.66 (inactive); in [3] it was -4.85 (inactive); in assay [5], 2.8 (inactive); in [6], 2.88 (inactive); in [7], 1.53 (inactive). Moreover, the figures for the z-score in assay [8] and in assay [9] were -0.47 (inactive) and -4.32, respectively. Also, the values for the composite z-score in assay [4] and in [10] were 2.46 (inactive) and -0.113, respectively.
Regarding `COCCOC(=O)N1C(=O)[C@@]2(c3cc(C#CCNC(N)=O)ccc31)[C@H](c1ccc(O)cc1)N1[C@H](c3ccccc3)[C@H](c3ccccc3)OC(=O)[C@H]1[C@@H]2C(N)=O`, the z-score in [1] was 1.18; in assay [2] it was 0.282 (inactive); in [3], -0.96 (inactive); in [5], 0.0568 (inactive); in assay [6] it was 0.203 (inactive); in assay [7], 0.507 (inactive). Moreover, the z-score in assay [8] was 1.28 (inactive); in assay [9], -0.938. For the same compound, the figures for the composite z-score in assay [4] and in [10] were 0.329 (inactive) and 0.0372, respectively.
Turning to `COCCOC(=O)N1C(=O)[C@@]2(c3cc(C#CCC(C(=O)OC)C(=O)OC)ccc31)[C@H](C(=O)NC[C@H](O)c1ccccc1)[C@H]1C(=O)O[C@H](c3ccccc3)[C@H](c3ccccc3)N1[C@@H]2c1ccc(O)cc1`, the z-score was 0.442 in assay [1]; 1.14 (inactive) in assay [2]; 0.73 (inactive) in [3]; 1.1 (inactive) in assay [5]; 1.24 (inactive) in [6]; 0.35 (inactive) in [7]. The z-score was 0.644 (inactive) in assay [8] and -1.4 in [9]. In addition, the values for the composite z-score in assay [4] and in assay [10] were -2.68 (inactive) and -0.096, respectively.
On to `COc1ccc(C(=O)Nc2cccc(CN3C(=O)[C@]4(O[C@H](CCn5cc([C@H](O)c6ccccc6)nn5)[C@@H]([Si](C)(C)c5ccc(OC)cc5)[C@@H]4C)c4ccccc43)c2)cc1`, for which the z-score in [1] was -2.58; in assay [2], -1.18 (inactive); in assay [3], -5.94 (inactive); in [5], 1.86 (inactive); in assay [6], 0.99 (inactive); in assay [7], -0.409 (inactive). In addition, the z-score in assay [8] is -0.389 (inactive); in assay [9], -5.61. Further, the composite z-score in [4] was -0.512 (inactive); in [10], 0.0589.
For the compound `CCCC=C(CCC)[C@@H](NC(=O)CCc1ccccc1)c1ccc(C(F)(F)F)cc1`, the z-score in [1] is 0.561; in assay [2], -0.357 (inactive); in assay [3], -0.407 (inactive); in assay [5] it was 0.0944 (inactive); in [6] it was 0.439 (inactive); in [7], 0.0152 (inactive). Further, the results for the z-score in assay [8] and in assay [9] were -0.0054 (inactive) and -0.581, respectively. The composite z-score in assay [4] is -1.39 (inactive); in assay [10], 0.0734.
Regarding `NCCCCCNC(=O)[C@@H]1C[C@@H]2C(=O)N3CCC[C@H]3C(=O)N2[C@@H]1c1ccc(O)cc1`, the z-score in assay [1] was -0.448; in assay [2] it was 0.2 (inactive); in assay [3], 0.422 (inactive); in assay [5] it was -0.102 (inactive); in assay [6] it was 0.801 (inactive); in assay [7] it was -0.281 (inactive). Moreover, the z-score in [8] was -0.107 (inactive); in assay [9], 0.272. In addition, the composite z-score in assay [4] was 0.509 (inactive); in [10] it was -0.0663.
